According to PubChem BioAssay AID1861 (The Scripps Research Institute Molecular Screening Center, 2009):
Among all 290,000 compounds or so, about 3,100 (1.1%) were called active. Rule as the data show it: active = inhibition above about 16% (passing the limit was not always enough); inactive = the rest. Shown is part of a subset that was picked to be rich in actives.

Target: Neuropeptides B/W receptor type 1 (Homo sapiens) (UniProt P48145)
Test: GPR7 receptor antagonists, primary screen, cell-based, fluorescence, single concentration (AID 1861);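 also: cells stimulated with the agonist NPW; 0% = agonist with vehicle and 100% = vehicle without agonist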
Conditions: GPR7-expressing cells, fluorescence antagonist assay; at 4.4 µM; hits give high values

Chain of Neuropeptides B/W receptor type 1 (Homo sapiens) (P48145 whole entry, looked up): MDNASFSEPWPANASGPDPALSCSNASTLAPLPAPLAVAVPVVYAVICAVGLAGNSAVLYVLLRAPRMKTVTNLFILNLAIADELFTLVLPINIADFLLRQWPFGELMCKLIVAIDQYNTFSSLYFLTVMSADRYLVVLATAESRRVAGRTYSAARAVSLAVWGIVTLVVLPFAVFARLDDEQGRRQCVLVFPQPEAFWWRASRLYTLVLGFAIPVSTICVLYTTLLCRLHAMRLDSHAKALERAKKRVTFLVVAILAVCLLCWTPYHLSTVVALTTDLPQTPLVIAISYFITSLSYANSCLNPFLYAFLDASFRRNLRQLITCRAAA

| SMILES | inhibition |
| --- | --- |
| COc1ccccc1N1CC(C(=O)Nc2nnc(SCC(=O)NC(C)C)s2)CC1=O (configuration not stated) | -8.06% (inactive) |
| O=C(c1cc2ccccc2o1)N1CCN(Cc2ccccc2)CC1 | -6.86% (inactive) |
| CN(C)CCNc1ccc(-c2n[nH]c(=O)c3ccccc23)cc1[N+](=O)[O-] | -19.5% (inactive) |
| CCc1nc2ccc(C(=O)N3CCN(c4cccc(Cl)c4)CC3)cc2nc1CC | -5.19% (inactive) |
| Cc1c(C(=O)O)nnn1-c1nonc1N | -7.01% (inactive) |
| CCN(CC)CCn1cnc2c1c(=O)[nH]c(=O)n2Cc1ccccc1 | -8.02% (inactive) |
| O=C(Nc1ccccc1C(=O)O)c1ccc(N2C(=O)C3CC=CCC3C2=O)cc1 (configuration not stated) | -9.35% (inactive) |
| Cc1cc(C(=O)NCCc2ccc(Cl)cc2)c(C)o1 | -6.42% (inactive) |
| Cc1ccccc1CSCCNC(=O)c1ccc(N(C)S(=O)(=O)c2ccccc2)cc1 | 1.47% (inactive) |
| CC1=C/C(=N\OS(=O)(=O)c2ccccc2)C=CC1=O | -2.03% (inactive) |
| O=C(Nc1nc(-c2ccncc2)cs1)C1COc2ccccc2O1 (configuration not stated) | -9.64% (inactive) |
| O=C(Cn1nc(CNc2ccc(Cl)cc2)[n+]2c1CCCCC2)c1ccc(Cl)cc1 | -3.46% (inactive) |
| O=C(N/N=C/c1ccccc1O)C1CCCC1 | -6.49% (inactive) |
| O=C(Nc1cccc(Cl)c1Cl)c1ccccc1NC(=O)C1CC=CCC1C(=O)O (configuration not stated) | 1.26% (inactive) |
| CCOc1cc2[nH]c(=S)n(Cc3ccc(C(=O)N4CCN(C)CC4)cc3)c(=O)c2cc1OCC | 2.37% (inactive) |
| CN(Cc1ccccc1)C(=O)c1ccc(NC2=NC3CS(=O)(=O)CC3S2)cc1 (configuration not stated) | -12.5% (inactive) |
| CN1CCN(CCNC(=O)Nc2ccc([N+](=O)[O-])cc2)CC1 | 1.21% (inactive) |
| O=S1(=O)CCO[C@H]2Cc3ccccc3[C@H]2N1Cc1ccccc1 | -8.66% (inactive) |
| CCc1ccc(NC(=O)c2ccc(Cn3cc([N+](=O)[O-])cn3)cc2)cc1 | 23.8% (active) |
| O.O.O.O=S(=O)([O-])OC[C@H]1O[C@@H](O[C@]2(COS(=O)(=O)[O-])O[C@H](OS(=O)(=O)[O-])[C@@H](OS(=O)(=O)[O-])[C@@H]2OS(=O)(=O)[O-])[C@H](OS(=O)(=O)[O-])[C@@H](OS(=O)(=O)[O-])[C@@H]1OS(=O)(=O)[O-].[Al] | -11% (inactive) |
| CCc1ccc(OCC(O)CN2CCN(CCO)CC2)cc1 (configuration not stated) | -19.8% (inactive) |

| SMILES | inhibition |
| --- | --- |
| CCC1C(=O)NCCN1C(=O)c1ccc2nc(Cc3ccc(OC)cc3)oc2c1 (configuration not stated) | 10.3% (inactive) |
| COc1ccc(Nc2cc(C)nc(-n3nc(C)cc3C)n2)cc1 | 20.7% (active) |
| CCC1=Nc2cc(C(=O)NCCCN3CCOCC3)ccc2Sc2ccc(Br)cc21 | 0.03% (inactive) |
| CS(=O)(=O)N1CCc2nc(-c3ccccc3)sc2C1 | -4.29% (inactive) |
| Cc1ccc2nc(C)c3c(c2c1)N(c1ccccc1)CC3 | 36.7% (active) |
| COc1cccc(N(CC(=O)Nc2cccc(N(C)S(C)(=O)=O)c2)S(C)(=O)=O)c1 | -7.36% (inactive) |
| C=CCSc1nsc(NC(=O)Nc2cccc(C(C)=O)c2)n1 | 32.5% (active) |
| CC(NCc1ccccc1OC1CCCC1)c1ccccc1 (configuration not stated) | 30.2% (active) |
| COc1ccc(C(=O)NC2CCN(C(=O)Nc3ccc(F)cc3)CC2)cc1 | -10.4% (inactive) |
| CCOC(=O)C1=C(C)NC(SC)=NC1c1ccccc1 (configuration not stated) | -17% (inactive) |
| Clc1ccc(N/N=C/c2cccs2)nn1 | -9.79% (inactive) |
| O=C(NC(=O)c1ccccc1)Nc1ccccc1O | 40.9% (active) |
| O=C(NCc1ccco1)c1nc(-c2ccccc2)n(-c2ccccc2)n1 | 20.5% (active) |
| COc1ccccc1N1CCN(c2ncnc3sc(C)c(-c4ccccc4)c23)CC1 | 27% (active) |
| CCCNC(=O)C(=O)Nc1cc2c3c(c1)CCC(=O)N3CCC2 | -11.2% (inactive) |
| CC(=O)N1CCCc2cc(S(=O)(=O)N3CCCC(C(=O)NCc4ccc(Cl)cc4)C3)ccc21 (configuration not stated) | 0.31% (inactive) |
| O=C(NC(Nc1nc2ccc([N+](=O)[O-])cc2s1)(C(F)(F)F)C(F)(F)F)c1ccccc1 | 27.1% (active) |
| Cc1ccc(NC(=O)C/C(N)=N/O)cc1Cl | -9.83% (inactive) |
| Cc1ccc(N(Cc2ccccc2O)C(=O)c2ccccc2F)cc1 | -15.3% (inactive) |
| Cc1ccccc1C(=O)OC1OC(=O)C(Cl)=C1Nc1ccccc1 (configuration not stated) | 0.02% (inactive) |
| CC1(c2ccc(Cl)cc2)NC(=O)N(CC(=O)c2ccc3c(c2)OCO3)C1=O (configuration not stated) | -6.7% (inactive) |

| SMILES | inhibition |
| --- | --- |
| COc1ccccc1C(=O)OCC(=O)NCCNC(=O)COC(=O)c1ccccc1OC | 1.57% (inactive) |
| COc1cccc(-n2c(SCC(=O)c3c[nH]c4ccccc34)nc3ccccc3c2=O)c1 | -11.6% (inactive) |
| O=C(NCCc1c[nH]c2ccc(Cl)cc12)c1ccc([N+](=O)[O-])cc1 | 7.45% (inactive) |
| CCOC(=O)C1(CCOC)CCN(Cc2cc3ccccc3s2)CC1 | -2.08% (inactive) |
| COc1ccc(C(=O)Nc2ccc(NC(=O)C(C)C)nc2)cc1 | 19.8% (inactive) |
| COC(=O)c1cc(N2CCNCC2)nc2ccccc12 | 1.6% (inactive) |
| Cc1ccc(NC(=S)NCCc2ccc(Cl)cc2)c(C)c1 | -19.2% (inactive) |
| CCN(CC)c1ccc([N+](=O)[O-])cc1C(=O)O | -0.91% (inactive) |
| COc1cc(OC)cc(C(=O)Nc2ccc(S(=O)(=O)Nc3cc(C)on3)cc2)c1 | -3.8% (inactive) |
| Clc1cccc(Cl)c1OCCOCCNCc1ccccc1 | -2.47% (inactive) |
| CCC(=O)NC(Nc1nc2ccc(C)cc2s1)(C(=O)OC)C(F)(F)F (configuration not stated) | -6.22% (inactive) |
| COc1ccc(-c2nnc3n2CCCCC3)cc1 | 1.65% (inactive) |
| Cc1ccc(S(=O)(=O)CC(=O)Nc2c(C)n(C)n(-c3ccccc3)c2=O)cc1 | 1.37% (inactive) |
| CNC(=O)c1sc(Nc2ccc(OCc3ccccc3)cc2)nc1C | 1.33% (inactive) |
| Cc1c(CCO)c(=O)n(-c2ccccc2)n1S(=O)(=O)c1ccc(F)cc1 | 33% (active) |
| O=C(COc1ccc(S(=O)(=O)NCc2ccccc2)cc1)N1CCOCC1 | 4.86% (inactive) |
| CCCC(=O)Nc1nc2ccc(NC(=O)c3cccnc3)cc2s1 | 3.59% (inactive) |
| CCn1ccnc1CN(C)C(=O)c1cc(COc2ccc(-n3cncn3)cc2)on1 | -16.5% (inactive) |
| Nc1nnc(SCC(=O)Nc2ccc3nc(SCC(=O)Nc4ccccc4)sc3c2)s1 | 30.6% (active) |
| O=C(NCc1ccccc1Cl)C1CCN(S(=O)(=O)c2cccc3nonc23)CC1 | -5.03% (inactive) |
